The values below come from PubChem BioAssay.

Values without a mark were called inactive. For part of these data: Potency and affinity values are given separately. Activity calls are given as the source filed them. Unless noted, the rule behind the calls is not given here.

Experiment [1] can be described thus: antimalarial activity against Dd2 strain (AID 2302;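 active = growth inhibition above 50% at the single 2 µM test dose, taken to imply half-maximal potency below 2 µM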;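 note: 0% = DMSO untreated growth and 100% = chloroquine plus artemisinin killed control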). The settings on record: P. falciparum Dd2 in RBCs, LDH growth readout, 72 h; at 2 µM; stronger effect = higher value.
Experiment [2] can be described thus: HepG2 cytotoxicity, primary screen, cytotoxicity control for P. falciparum antimalarial project, cell-based, ATP luminescence (AID 2303;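 active = inhibition above 50%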;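 note: 0% = DMSO wells and 100% = digitonin-killed cells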). The note with it: HepG2 viability, 24-48 h, at 10 µM, stronger effect = higher value.
Experiment [3] deals with L-lactate dehydrogenase (Plasmodium falciparum (isolate CDC / Honduras)) (UniProt Q27743). In words: PfLDH activity inhibition – cell lysate, 3D7 strain, counter-screen for P. falciparum growth inhibition project (AID 2304).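 Note: 0% = vehicle and 100% = reference inhibitor.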 The settings on record: P. falciparum 3D7 crude extract, LDH APAD/NBT absorbance; at 2 µM; stronger effect = higher value. (The purpose of a counterscreen is to sort out artefacts and off-target activity.)
Sequence of L-lactate dehydrogenase (Plasmodium falciparum (isolate CDC / Honduras)) (Q27743 whole entry, looked up): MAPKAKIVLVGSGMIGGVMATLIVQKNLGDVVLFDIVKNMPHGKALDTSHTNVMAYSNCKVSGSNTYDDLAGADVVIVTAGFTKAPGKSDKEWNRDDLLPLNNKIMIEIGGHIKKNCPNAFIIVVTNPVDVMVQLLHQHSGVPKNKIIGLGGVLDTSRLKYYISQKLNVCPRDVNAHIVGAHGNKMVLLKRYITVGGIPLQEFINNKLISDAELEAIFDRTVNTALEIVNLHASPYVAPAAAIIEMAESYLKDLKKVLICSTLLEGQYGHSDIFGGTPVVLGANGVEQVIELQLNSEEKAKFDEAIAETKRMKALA

A short description of experiment [4]: inhibition of 3D7 malaria parasite growth – strain 3D7 (AID 2306).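 Note: 0% = DMSO wells and 100% = chloroquine plus artemisinin control wells.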 The note with it: P. falciparum 3D7 erythrocytic growth, LDH absorbance, 72 h; at 2 µM; stronger effect = higher value.
Experiment [5] has as its target Calcium-dependent protein kinase 1 (Plasmodium falciparum (isolate 3D7)) (UniProt P62344). In words: PfCDPK1 kinase inhibitors, biochemical, TCAMS library (AID 1159585; cut-off not given, nearly all actives have IC50 up to about 0.98 µM;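 note: inhibitors leave more ATP so luminescence rises with inhibition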). The settings on record: recombinant PfCDPK1, Kinase-Glo ATP depletion luminescence. On the technique in general: In Kinase-Glo more light means more ATP remaining.
Experiment [6] concerns the target Plasmodium falciparum protein kinase 6 (PK6, PF3D7_1337100) (UniProt Q8IDW1). In words: PfPK6 kinase inhibitors, biochemical, TCAMS library (AID 1159586). The settings on record: recombinant PfPK6, Kinase-Glo ATP depletion luminescence.
In experiment [7] the target is Protein kinase 7 (PK7), Plasmodium falciparum 3D7 (PF3D7_0213400) (UniProt Q7YTF7). Description: inhibition of Plasmodium PK7 catalytic activity – biochemical, TCAMS antimalarial set, Kinase-Glo luminescence (AID 1159587). The note with it: recombinant PfPK7, Kinase-Glo ATP depletion luminescence.
Sequence of Protein kinase 7 (PK7), Plasmodium falciparum 3D7 (PF3D7_0213400) (Q7YTF7 1-343): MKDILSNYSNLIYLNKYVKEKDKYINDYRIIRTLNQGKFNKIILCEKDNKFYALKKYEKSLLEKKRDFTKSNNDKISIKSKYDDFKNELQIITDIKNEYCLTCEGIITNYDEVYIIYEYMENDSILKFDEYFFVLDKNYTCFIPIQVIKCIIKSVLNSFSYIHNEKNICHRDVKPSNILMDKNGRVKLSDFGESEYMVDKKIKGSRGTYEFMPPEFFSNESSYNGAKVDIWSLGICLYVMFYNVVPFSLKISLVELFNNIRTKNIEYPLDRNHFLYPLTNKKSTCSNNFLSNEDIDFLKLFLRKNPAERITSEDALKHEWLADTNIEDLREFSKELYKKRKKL
Experiment [8] concerns the target Calcium-dependent protein kinase 4 (Plasmodium falciparum (isolate 3D7)) (UniProt Q8IBS5). Description: PfCDPK4 kinase inhibitors, biochemical, TCAMS library (AID 1159588; cut-off not given, nearly all actives have IC50 up to about 0.91 µM). The settings on record: recombinant PfCDPK4, Kinase-Glo ATP depletion luminescence.

Sequence of Calcium-dependent protein kinase 1 (Plasmodium falciparum (isolate 3D7)) (P62344 whole entry, looked up): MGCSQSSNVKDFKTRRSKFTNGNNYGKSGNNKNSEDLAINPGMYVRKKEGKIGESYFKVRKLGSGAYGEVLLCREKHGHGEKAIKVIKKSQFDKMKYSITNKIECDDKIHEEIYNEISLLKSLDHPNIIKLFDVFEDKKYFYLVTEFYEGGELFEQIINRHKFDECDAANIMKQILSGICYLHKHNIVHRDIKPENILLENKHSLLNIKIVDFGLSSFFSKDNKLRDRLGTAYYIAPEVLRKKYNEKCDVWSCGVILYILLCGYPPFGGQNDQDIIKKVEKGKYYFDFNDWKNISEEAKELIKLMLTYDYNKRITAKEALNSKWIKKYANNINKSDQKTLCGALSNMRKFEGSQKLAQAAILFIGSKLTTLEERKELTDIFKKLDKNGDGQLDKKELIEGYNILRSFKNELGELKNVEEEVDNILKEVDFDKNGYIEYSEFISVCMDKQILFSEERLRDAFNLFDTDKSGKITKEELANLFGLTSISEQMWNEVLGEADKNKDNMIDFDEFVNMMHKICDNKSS
Sequence of Plasmodium falciparum protein kinase 6 (PK6, PF3D7_1337100) (Q8IDW1 1-305): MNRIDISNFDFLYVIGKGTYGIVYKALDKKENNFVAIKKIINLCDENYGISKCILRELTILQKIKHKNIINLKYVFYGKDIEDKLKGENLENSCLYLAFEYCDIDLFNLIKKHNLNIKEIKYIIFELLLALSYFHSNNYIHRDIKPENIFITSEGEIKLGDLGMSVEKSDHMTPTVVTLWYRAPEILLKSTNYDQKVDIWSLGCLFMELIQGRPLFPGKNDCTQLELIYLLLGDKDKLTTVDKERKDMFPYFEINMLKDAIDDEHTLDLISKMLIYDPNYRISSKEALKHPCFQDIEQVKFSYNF
Sequence of Calcium-dependent protein kinase 4 (Plasmodium falciparum (isolate 3D7)) (Q8IBS5 whole entry, looked up): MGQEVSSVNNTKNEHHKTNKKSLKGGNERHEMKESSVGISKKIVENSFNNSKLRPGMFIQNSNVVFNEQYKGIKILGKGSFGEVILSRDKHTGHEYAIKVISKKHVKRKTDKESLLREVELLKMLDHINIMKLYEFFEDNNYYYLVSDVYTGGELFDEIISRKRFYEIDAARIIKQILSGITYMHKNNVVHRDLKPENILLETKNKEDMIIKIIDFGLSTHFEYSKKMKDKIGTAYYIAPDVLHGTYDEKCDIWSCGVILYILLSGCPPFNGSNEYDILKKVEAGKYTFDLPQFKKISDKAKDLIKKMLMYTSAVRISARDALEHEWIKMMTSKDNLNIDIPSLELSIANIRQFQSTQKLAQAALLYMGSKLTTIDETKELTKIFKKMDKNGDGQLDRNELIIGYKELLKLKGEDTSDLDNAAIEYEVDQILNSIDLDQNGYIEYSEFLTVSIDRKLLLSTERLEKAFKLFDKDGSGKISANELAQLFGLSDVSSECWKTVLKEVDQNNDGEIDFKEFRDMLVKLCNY

As usually defined, the inhibition is the relative decrease from the control value, in per cent. Take `COc1cc(C=NNc2cc(C)nc3c(OC)cccc23)cc(OC)c1OC`: the growth inhibition in experiment [1] is 49%; in experiment [4] it was 94% (active). The results for the inhibition in experiment [2] and in experiment [3] were 2% and 0%, respectively. Moreover, the outcome in experiment [5], in experiment [6], in experiment [7] and in experiment [8] was inactive.

On to `COc1ccc(C=C2SC(=O)NC2=Nc2ccccc2)c(OC)c1`, for which the growth inhibition in experiment [1] is 89% (active); in experiment [4], 91% (active). Further, the inhibition in experiment [2] was 51% (active); in experiment [3], -3%. Besides, the result in experiment [5], in experiment [6], in experiment [7] and in experiment [8] was inactive.

For the molecule `O=C(Nc1ccccc1N1CCOCC1)c1ncoc1-c1ccccc1C(F)(F)F`, the results for the growth inhibition in experiment [1] and in experiment [4] were 60% (active) and 89% (active), respectively. In addition, the inhibition is -2% in experiment [2] and 7% in experiment [3]. Besides, the outcome in experiment [5], in experiment [6], in experiment [7] and in experiment [8] was inactive.

Take `CCNC(=O)c1cc(S(=O)(=O)N2CCN(c3ccccn3)CC2)cs1`: the results for the growth inhibition in experiment [1] and in experiment [4] were 94% (active) and 97% (active), respectively. Moreover, the inhibition in experiment [2] is 7%; in experiment [3], 1%. Besides, the outcome in experiment [5], in experiment [6], in experiment [7] and in experiment [8] was inactive.

Turning to `CC(C)CCNC(=O)C1Cc2c([nH]c3cc(Br)ccc23)C2(CCN(Cc3ccccc3)CC2)N1` (stereo not drawn), the growth inhibition in experiment [1] is 45%; in experiment [4] it was 96% (active). Moreover, the inhibition was 10% in experiment [2] and -5% in experiment [3]. In addition, the outcome in experiment [5], in experiment [6], in experiment [7] and in experiment [8] was inactive.

With `CN1CCCN(Cc2cccc(-c3cccc(NC(=O)c4cccc(Cl)c4)c3)c2)CC1`, the growth inhibition in experiment [1] is 20%; in experiment [4], 96% (active). The inhibition in experiment [2] is 17%; in experiment [3], -4%. Further, the outcome in experiment [5], in experiment [6], in experiment [7] and in experiment [8] was inactive.

Turning to `CCc1cn(C)c2c(N3CCCC3=O)cc(C(=O)N[C@@H](Cc3ccccc3)[C@H](O)CNC3CCCCC3)cc12`, the growth inhibition is 98% (active) in experiment [1] and 97% (active) in experiment [4]. Besides, the inhibition was 8% in experiment [2] and -1% in experiment [3]. Moreover, the result in experiment [5], in experiment [6], in experiment [7] and in experiment [8] was inactive.

With `NC(=O)C1CCN(Cc2ccc(-c3cccc(-c4nc5ccc(F)cc5[nH]4)c3)cc2)CC1`, the growth inhibition in experiment [1] was 3%; in experiment [4], 90% (active). The inhibition is 10% in experiment [2] and -8% in experiment [3]. Moreover, the outcome in experiment [5], in experiment [6], in experiment [7] and in experiment [8] was inactive.

As for `Oc1ccc(Nc2ccnc3cc(Cl)ccc23)cc1`, the growth inhibition is 97% (active) in experiment [1] and 100% (active) in experiment [4]. Also, the inhibition in experiment [2] and in experiment [3] was 0% each time. The result in experiment [5], in experiment [6], in experiment [7] and in experiment [8] was inactive.

With `CC1(C)N=C(N)N=C(N)N1OCc1ccc(-c2ccccc2)cc1`, the values for the growth inhibition in experiment [1] and in experiment [4] were 97% (active) and 95% (active), respectively. Also, the inhibition was 64% (active) in experiment [2] and -6% in experiment [3]. Moreover, the outcome in experiment [5], in experiment [6], in experiment [7] and in experiment [8] was inactive.

Turning to `O[C@@H](c1cccc2ccccc12)[C@@H]1CN(CCc2ccccc2)CC[C@@]1(O)c1ccccc1`, the growth inhibition was 101% (active) in experiment [1] and 99% (active) in experiment [4]. Moreover, the inhibition in experiment [2] and in experiment [3] was -2% in each case. Further, the result in experiment [5], in experiment [6], in experiment [7] and in experiment [8] was inactive.

As to `CCCCCCOc1ccc(C(=O)N(Cc2ccccc2)c2c(-c3ccccc3)nc3cc(C)ccn23)cc1`, the values for the growth inhibition in experiment [1] and in experiment [4] were 96% (active) and 95% (active), respectively. Besides, the inhibition in experiment [2] is -8%; in experiment [3], 3%. Moreover, the result in experiment [5], in experiment [6], in experiment [7] and in experiment [8] was inactive.

Regarding `NC(=O)c1ccc(NC(=O)CN(Cc2ccc(Cl)cc2)S(=O)(=O)c2ccccc2)cc1`, the growth inhibition in experiment [1] is 75% (active); in experiment [4] it was 90% (active). The inhibition was 2% in experiment [2] and 6% in experiment [3]. Besides, the result in experiment [5], in experiment [6], in experiment [7] and in experiment [8] was inactive.

With `CC(C)(C)OC(=O)N1CCN(c2ccccc2NC(=O)c2cccc(C(F)(F)F)c2Oc2ccc(F)cc2)CC1`, the growth inhibition in experiment [1] was 9%; in experiment [4], 100% (active). The inhibition is 3% in experiment [2] and -8% in experiment [3]. Further, the outcome in experiment [5], in experiment [6], in experiment [7] and in experiment [8] was inactive.

For `Cc1cc(Nc2ccc(C)c(Cl)c2)n2ncnc2n1`, the growth inhibition in experiment [1] is 91% (active); in experiment [4], 98% (active). In addition, the inhibition in experiment [2] is 6%; in experiment [3], -1%. Besides, the result in experiment [5], in experiment [6], in experiment [7] and in experiment [8] was inactive.

`Cc1cccc2[nH]c(-c3cccc(-c4cccc(NC(=O)N[C@@H]5C[C@H]5c5ccccc5)c4)c3)nc12`: the results for the growth inhibition in experiment [1] and in experiment [4] were 28% and 98% (active), respectively. In addition, the inhibition is -4% in experiment [2] and -1% in experiment [3]. Moreover, the outcome in experiment [5], in experiment [6], in experiment [7] and in experiment [8] was inactive.

As to `CCCCOc1cc2c(cc1OCC)C(C=Cc1ccc(Cl)cc1Cl)=NCC2`, the results for the growth inhibition in experiment [1] and in experiment [4] were 95% (active) and 97% (active), respectively. Moreover, the figures for the inhibition in experiment [2] and in experiment [3] were -2% and -1%, respectively. The result in experiment [5], in experiment [6], in experiment [7] and in experiment [8] was inactive.

Turning to `CN(C)C(CNc1ncnc2cc(Cl)ccc12)Cc1ccccc1` (stereo not drawn), the growth inhibition is 88% (active) in experiment [1] and 96% (active) in experiment [4]. Moreover, the results for the inhibition in experiment [2] and in experiment [3] were 13% and -4%, respectively. Besides, the result in experiment [5], in experiment [6], in experiment [7] and in experiment [8] was inactive.

As to `COc1ccccc1CCCN1C(=O)C(c2ccccc2)(c2ccccc2)N=C1N`, the growth inhibition in experiment [1] and in experiment [4] was 99% (active) throughout. Also, the inhibition is 49% in experiment [2] and -3% in experiment [3]. The result in experiment [5], in experiment [6], in experiment [7] and in experiment [8] was inactive.

In the case of `COc1cc2nc(N3CCC(CNC(=O)c4ccc(-c5ccc(C(=O)N(C)C)cc5)cc4)CC3)nc(N)c2cc1OC`, the growth inhibition in experiment [1] is 89% (active); in experiment [4], 101% (active). In addition, the inhibition is 20% in experiment [2] and 0% in experiment [3]. For the same molecule, the result in experiment [5], in experiment [6], in experiment [7] and in experiment [8] was inactive.

With `COc1ccc2nccc([C@@H](O)CN3CCC(NC(=O)/C=C/c4ccc(Cl)c(C(F)(F)F)c4)CC3)c2c1`, the figures for the growth inhibition in experiment [1] and in experiment [4] were 89% (active) and 102% (active), respectively. Further, the inhibition in experiment [2] is 11%; in experiment [3] it was -4%. For the same molecule, the result in experiment [5], in experiment [6], in experiment [7] and in experiment [8] was inactive.
